Growth data for 34 compounds are collected here from PubChem BioAssay (NCI).

This is part of a sample that, as a whole, favours compounds with a hit. Of some 83,000 tested, about 20% had one in any assay.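 Assay: single dose, 48 h. Readout: percent growth (0 = no net growth; negative = cell death). Active: <10.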 Active and inactive are the calls of the source.

This assay deals with SK-MEL-2 melanoma. As to the kind of experiment: NCI-60 one-dose screen, 48 h (100 = growth as untreated, 0 = no growth, -100 = all killed). To be noted: 10 µM unless noted.
For `CCCCSc1nc(Nc2ccc(S(N)(=O)=O)cc2)c(C#N)c(-c2ccc(Cl)cc2)n1`, the growth was 118% (inactive).

Turning to `COc1cc(-c2cc(-c3cccc(OCC(=O)O)c3)[nH]c(=O)c2C#N)cc(OC)c1OC`, the growth was 132% (inactive).

On to `NS(=O)(=O)c1ccc(-n2cc(-c3cccc(NC(=O)c4cc(N5CCOCC5)cc(C(F)(F)F)c4)c3)nn2)cc1`, for which the growth is 61.9% (inactive).

On to `COc1cc(-c2ccc(/C=N/NC(=O)c3[nH]c4ccc(Br)cc4c3-c3ccccc3)o2)cc(OC)c1OC`, for which the growth is 107% (inactive).

In the case of `COc1ccc(C2=NN(c3ccccc3)C(c3ccc(OCc4ccccc4)c(OC)c3)C2)cc1OC` (centres undefined), the growth is 86.5% (inactive).

Regarding `CC(C)(C)OC(=O)/C=C/c1cccc2c1C(=O)NC(C)(c1cc3cc(Cl)ccc3oc1=O)N2` (centres undefined), the growth was 43.6% (inactive).

For the compound `O=C(Nc1ccccc1)N1CCN(c2cc(-c3cn(-c4ccccc4)nc3-c3cccc(O)c3)ccn2)CC1`, the growth was 57.4% (inactive).

Turning to `COc1ccc(NC(=O)Cn2c3c(sc2=O)[C@H]2[C@@H](O)[C@@H](O)[C@H](O)[C@@H]2CS3)cc1`, the growth is 101% (inactive).

Take `N#Cc1c(-c2ccccc2Cl)cc(-c2c[nH]c3ccccc23)[nH]c1=O`: the growth is 49% (inactive).

Consider `COc1ccc(C(=O)/C=C/c2cccc(Cl)c2Cl)cc1S(N)(=O)=O`, for which the growth is 74.4% (inactive).

Turning to `CNC(=O)c1cccc(NC(=O)c2ccc3c(c2)nnn3/C(C#N)=C/c2ccccn2)c1`, the growth was -60.7% (active).

Consider `COc1c(F)ccc(C(=O)Nc2ccc3nc(NC(=O)C4CCCN(S(=O)(=O)c5ccc(C#N)cc5)C4)sc3c2)c1F` (centres undefined), for which the growth was 97.1% (inactive).

As to `O=C(Cn1c2c(sc1=O)[C@H]1[C@@H](O)[C@@H](O)[C@H](O)[C@@H]1CS2)N1CCOCC1`, the growth is 100% (inactive).

In the case of `Nc1nc(-c2ccccc2)c(N=Nc2ccc([N+](=O)[O-])cc2Cl)s1`, the growth is 43.4% (inactive).

Turning to `C=Cn1cc(C(=O)O)c(=O)c2cc(F)c(N3CCN(c4nccc(-c5nccs5)n4)CC3)cc21`, the growth was -83.2% (active).

`C/C(=N\N=C1/C(=O)Nc2ccc(Cl)cc21)c1ccc2c(c1)Nc1ccccc1S2`: the growth is -13.6% (active).

As to `CC1=C(C(=O)c2ccccc2)C(c2cccc3ccccc23)n2c(nc3ccccc32)N1` (centres undefined), the growth is 106% (inactive).

On to `C#C[C@]1(O)CC[C@H]2[C@@H]3CC=C4c5sc(-c6ccc(O)c(O)c6)nc5CC[C@]4(C)[C@H]3CC[C@@]21C`, for which the growth was -97.9% (active).

For `NS(=O)(=O)c1ccc(-n2cc(-c3cccc(NC(=O)c4cc(Cl)cc(Cl)c4)c3)nn2)cc1`, the growth is 96.7% (inactive).

Turning to `COc1ccc(-c2nnc3ccc(N/N=C/c4ccc(C)cc4)nn23)cc1`, the growth was 108% (inactive).

`O=C(Nc1ccc(C(F)(F)F)cc1)Nc1ccc2oc(=O)ccc2c1`: the growth is 30% (inactive).

Consider `O=c1[nH]c(=O)c2c(-c3cc4ccccc4oc3=O)ccnc2[nH]1`, for which the growth was 82.6% (inactive).

With `CC1(C)CC[C@]2(C(=O)O)CC[C@]3(C)C(=CCC4[C@@]5(C)C[C@@H](O)[C@@H]6OC(c7ccccc7Br)OC[C@@]6(C)C5CC[C@]43C)C2C1` (some centres undefined), the growth was -1.06% (active).

As to `COc1cc(-c2nc3ccc(C)cc3[nH]2)ccc1OCc1nnc(-c2ccc(Br)cc2)o1`, the growth is 83% (inactive).

For `Clc1cccc(N/N=C/c2c[nH]c3ccc(Br)cc23)n1`, the growth was 27.4% (inactive).

Consider `Cn1cc(-c2cc3nc(-c4cn(C)c5ncccc45)cc(N)n3n2)c2cc(Cl)ccc21`, for which the growth was -80% (active).

On to `Cn1cc(-c2nnc(N)nc2-c2c[nH]c3ccccc23)c2cccnc21`, for which the growth was 24.3% (inactive).

As to `Cc1ccc([C@H]2C(C(=O)c3ccc(Cl)cc3)C3(N[C@@H]2c2ccccc2)C(=O)Nc2ccccc23)cc1` (some centres undefined), the growth was 15.6% (inactive).

As for `O=C(Cn1nc(-c2ccccc2)ccc1=O)N/N=C/c1ccc(N2CCOCC2)cc1`, the growth is 98.1% (inactive).

With `COc1cc2c(c(OC)c1OC)C(=O)CC(c1cccc(NC(=O)c3cccc([N+](=O)[O-])c3)c1)O2` (centres undefined), the growth is -10.4% (active).

Regarding `COc1ccc2[nH]cc(-c3nnc(N)nc3-c3c[nH]c4ncc(Br)cc34)c2c1`, the growth was 104% (inactive).

On to `CC(C)c1ccc2c(N)c(C(=O)Nc3ccc(C(F)(F)F)cn3)sc2n1`, for which the growth was 77.6% (inactive).

Regarding `C=C1CC[C@@H]2[C@]3(C)COC(c4ccco4)O[C@@H]3CC[C@@]2(C)[C@@H]1C/C=C1/C(=O)OCC1OC(C)=O` (some centres undefined), the growth was 59.5% (inactive).

Turning to `CCN(CC)c1ccc(/C=N/Nc2nc(-c3ccc(Br)cc3)cs2)c(O)c1`, the growth was 94.6% (inactive).
